PubChem BioAssay (NCATS)
Records with an inconclusive call do not appear. Calls of active or inactive are those of the source. Calls follow the shape of the dose curve; as a rule, active = well fitted curve in the direction sought with a large enough effect; inconclusive = small, poorly fitted or top-dose-only effect, or another doubt; inactive = no such curve, though single readings can be large; an effect the other way counts as inactive or inconclusive.

Assays:
[1] = Quantitative High-Throughput drug screen in 47 multiple myeloma cell lines against the NCATS MIPE library collection: MOLP8_DSMZ cell viability assay (AID 1918977); also: nearly all actives have a fitted effect of over 45% in size
In short: (§1)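 Plated at 500 cells per well, myeloma lines received MIPE 4.0 compounds by pin tool. Following 48 h culture at 37 °C, CellTiter-Glo luminescence gave viability relative to DMSO and media-only controls.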

[2] = Quantitative High-Throughput drug screen in 47 multiple myeloma cell lines against the NCATS MIPE library collection: NCIH929_DSMZ cell viability assay (AID 1918978); also: nearly all actives have a fitted effect of over 35% in size
In short: as §1

[3] = Quantitative High-Throughput drug screen in 47 multiple myeloma cell lines against the NCATS MIPE library collection: OCIMY1_PLB cell viability assay (AID 1918979); also: nearly all actives have a fitted effect of over 35% in size;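 as to viability: series mostly up to about 46 µM; 100% = DMSO-only wells and 0% = cell-free media-only wells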
In short: as §1

[4] = Quantitative High-Throughput drug screen in 47 multiple myeloma cell lines against the NCATS MIPE library collection: MM1S_ATCC cell viability assay (AID 1918980); also: nearly all actives have a fitted effect of over 45% in size
In short: as §1

[5] = Quantitative High-Throughput drug screen in 47 multiple myeloma cell lines against the NCATS MIPE library collection: MM1R_ATCC cell viability assay (AID 1918981); also: nearly all actives have a fitted effect of over 35% in size
In short: as §1

[6] = Quantitative High-Throughput drug screen in 47 multiple myeloma cell lines against the NCATS MIPE library collection: KMS28PE_JCRB cell viability assay (AID 1918983); also: nearly all actives have a fitted effect of over 35% in size
In short: as §1

[7] = Quantitative High-Throughput drug screen in 47 multiple myeloma cell lines against the NCATS MIPE library collection: KMS34_JCRB cell viability assay (AID 1918985); also: nearly all actives have a fitted effect of over 40% in size
In short: as §1

[8] = Quantitative High-Throughput drug screen in 47 multiple myeloma cell lines against the NCATS MIPE library collection: OCIMY5_PLB cell viability assay (AID 1918988); also: nearly all actives have a fitted effect of over 65% in size
In short: as §1

[9] = Quantitative High-Throughput drug screen in 47 multiple myeloma cell lines against the NCATS MIPE library collection: XG6_PLB cell viability assay (AID 1919865); also: nearly all actives have a fitted effect of over 40% in size
In short: as §1

[10] = Quantitative High-Throughput drug screen in 47 multiple myeloma cell lines against the NCATS MIPE library collection: XG1_PLB cell viability assay (AID 1919866); also: nearly all actives have a fitted effect of over 35% in size
In short: as §1

[11] = Quantitative High-Throughput drug screen in 47 multiple myeloma cell lines against the NCATS MIPE library collection: VP6_DJ cell viability assay (AID 1919867); also: nearly all actives have a fitted effect of over 40% in size
In short: as §1

[12] = Quantitative High-Throughput drug screen in 47 multiple myeloma cell lines against the NCATS MIPE library collection: PE2_PLB cell viability assay (AID 1919869); also: nearly all actives have a fitted effect of over 35% in size
In short: as §1

[13] = Quantitative High-Throughput drug screen in 47 multiple myeloma cell lines against the NCATS MIPE library collection: PCM6_Riken cell viability assay (AID 1919870); also: nearly all actives have a fitted effect of over 30% in size
In short: as §1

[14] = Quantitative High-Throughput drug screen in 47 multiple myeloma cell lines against the NCATS MIPE library collection: OCIMY7_PLB cell viability assay (AID 1918987); also: nearly all actives have a fitted effect of over 65% in size
In short: as §1

[15] = Quantitative High-Throughput drug screen in 47 multiple myeloma cell lines against the NCATS MIPE library collection: SKMM1_PLB cell viability assay (AID 1919863); details: SKMM1 myeloma viability, CellTiter-Glo ATP, 48 h; viability: active compounds read low; also: nearly all actives have a fitted effect of over 35% in size; as to viability: series mostly up to about 46 µM
In short: as §1

[16] = Quantitative High-Throughput drug screen in 47 multiple myeloma cell lines against the NCATS MIPE library collection: U266_ATCC cell viability assay (AID 1919864); also: nearly all actives have a fitted effect of over 35% in size;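 as to viability (% of DMSO control): 0% = media-only wells without cells and 100% = DMSO-only wells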
In short: as §1

[17] = Quantitative High-Throughput drug screen in 47 multiple myeloma cell lines against the NCATS MIPE library collection: UTMC2_PLB cell viability assay (AID 1919868); details: CellTiter-Glo ATP luminescence, 48 h; viability (% of DMSO control): at 45.8 µM; also: nearly all actives have a fitted effect of over 55% in size
In short: as §1

[18] = Quantitative High-Throughput drug screen in 47 multiple myeloma cell lines against the NCATS MIPE library collection: LP1_DSMZ cell viability assay (AID 1918982); also: nearly all actives have a fitted effect of over 35% in size
In short: as §1

[19] = Quantitative High-Throughput drug screen in 47 multiple myeloma cell lines against the NCATS MIPE library collection: OPM1_PLB cell viability assay (AID 1918989); also: nearly all actives have a fitted effect of over 40% in size
In short: as §1

[20] = Quantitative High-Throughput drug screen in 47 multiple myeloma cell lines against the NCATS MIPE library collection: L363_DSMZ cell viability assay (AID 1918984); also: nearly all actives have a fitted effect of over 40% in size
In short: as §1
Potency is read from the fitted curve at half-maximal effect.

O=S(=O)(F)Cc1ccccc1
inactive: Potency [1] | Potency [2] | Potency [3] | Potency [5] | Potency [6] | Potency [7] | Potency [8] | Potency [11]
active: Potency [4] 41.8 nM | Potency [9] 743 nM | Potency [10] 235 nM | Potency [12] 105 nM | Potency [13] 2640 nM

CC=C(C)C(=O)O[C@H]1C(C)=C2[C@@H]3OC(=O)[C@@](C)(O)[C@@]3(O)[C@@H](OC(=O)CCC)C[C@](C)(OC(C)=O)[C@@H]2[C@@H]1OC(=O)CCCCCCC
active: Potency [1] 41.8 nM | Potency [2] 332 nM | Potency [3] 105 nM | Potency [4] 18.7 nM | Potency [5] 16.6 nM | Potency [6] 132 nM | Potency [7] 16.6 nM | Potency [14] 264 nM | Potency [8] 10.5 nM | Potency [15] 105 nM | Potency [16] 935 nM | Potency [9] 372 nM | Potency [10] 46.9 nM | Potency [17] 743 nM | Potency [12] 264 nM | Potency [13] 11800 nM

C[C@@H]1[C@H](O)[C@@H](C)C=CC=CCCC=CC=CC=CC=C[C@H](O[C@H]2O[C@@H](C)[C@H](O)[C@@H](N)[C@@H]2O)CC2O[C@](O)(C[C@@H](O)[C@H](O)CC[C@@H](O)C[C@@H](O)C[C@@H](O)CC(=O)O[C@H]1C)C[C@H](O)[C@H]2C(=O)O
inactive: Potency [1] | Potency [2] | Potency [3] | Potency [4] | Potency [5] | Potency [18] | Potency [6] | Potency [7] | viability [15] 120% | Potency [16] | Potency [10] | Potency [12] | Potency [13]

COc1ccc2c(c[n+](C)c3c4cc5c(cc4ccc23)OCO5)c1OC
active: Potency [1] 3320 nM | Potency [2] 7430 nM | Potency [3] 7430 nM | Potency [4] 4690 nM | Potency [5] 2350 nM | Potency [18] 14800 nM | Potency [6] 4690 nM | Potency [7] 4180 nM | Potency [14] 2960 nM | Potency [8] 2090 nM | Potency [19] 9350 nM | Potency [15] 5900 nM | Potency [16] 5900 nM | Potency [9] 5260 nM | Potency [10] 2640 nM | Potency [11] 2960 nM | Potency [17] 5260 nM | Potency [12] 7430 nM | Potency [13] 7430 nM

c1ccc(CCCN2CCN(CCOC(c3ccccc3)c3ccccc3)CC2)cc1
active: Potency [1] 20900 nM | Potency [2] 23500 nM | Potency [3] 23500 nM | Potency [5] 23500 nM | Potency [7] 26400 nM | Potency [8] 20900 nM | Potency [15] 20900 nM | Potency [16] 23500 nM | Potency [10] 20900 nM | Potency [12] 18700 nM | Potency [13] 26400 nM
inactive: Potency [20]

CCOC(=O)Nc1ccc(NCc2ccc(F)cc2)cc1N
inactive: Potency [1] | Potency [3] | Potency [5] | Potency [6] | Potency [7] | Potency [8] | viability [15] 119% | Potency [12]
active: Potency [2] 14800 nM | Potency [4] 18700 nM | Potency [14] 10500 nM | Potency [16] 13200 nM | Potency [10] 13200 nM | Potency [11] 20900 nM

CC1=C(O)C(=O)C=C2C1=CC=C1[C@@]2(C)CC[C@@]2(C)[C@@H]3C[C@](C)(C(=O)O)CC[C@]3(C)CC[C@]12C
active: Potency [1] 418 nM | Potency [2] 372 nM | Potency [3] 833 nM | Potency [4] 662 nM | Potency [5] 469 nM | Potency [6] 833 nM | Potency [7] 743 nM | Potency [14] 296 nM | Potency [8] 296 nM | Potency [19] 743 nM | Potency [15] 1050 nM | Potency [16] 743 nM | Potency [9] 743 nM | Potency [10] 590 nM | Potency [17] 1480 nM | Potency [12] 743 nM | Potency [13] 743 nM

O=c1[nH]c2ccc(Cl)cc2c(N[C@@H]2CN3CCC2CC3)c1-c1nc2ccccc2[nH]1
active: Potency [1] 743 nM | Potency [2] 148 nM | Potency [3] 4690 nM | Potency [4] 74.3 nM | Potency [5] 83.3 nM | Potency [6] 2350 nM | Potency [7] 74.3 nM | Potency [14] 59 nM | Potency [8] 83.3 nM | Potency [15] 4690 nM | Potency [16] 5900 nM | Potency [9] 37.2 nM | Potency [10] 264 nM | Potency [17] 332 nM | Potency [12] 74.3 nM | Potency [13] 166 nM

CC[C@@]1(O)C(=O)OCc2c1cc1n(c2=O)Cc2cc3ccccc3nc2-1
active: Potency [1] 132 nM | Potency [2] 105 nM | Potency [3] 418 nM | Potency [4] 23.5 nM | Potency [5] 26.4 nM | Potency [18] 590 nM | Potency [6] 166 nM | Potency [7] 209 nM | Potency [14] 1 nM | Potency [8] 166 nM | Potency [15] 235 nM | Potency [16] 332 nM | Potency [9] 14.8 nM | Potency [10] 33.2 nM | Potency [11] 166 nM | Potency [17] 16.6 nM | Potency [12] 209 nM | Potency [13] 372 nM

COc1cccc2c1[C@]13CCN(CC4CC4)[C@H](C2)[C@]1(OC)CCC(=O)C3
active: Potency [11] 20900 nM
inactive: Potency [1] | Potency [2] | Potency [3] | Potency [4] | Potency [5] | Potency [6] | Potency [14] | Potency [8] | Potency [16] | Potency [9] | Potency [10] | Potency [12] | Potency [13]

CCN1CCN(C(=O)Cc2ccc(Nc3ncc(F)c(Nc4ccc(C(=O)Nc5ccccc5Cl)cc4)n3)cc2)CC1
active: Potency [1] 7430 nM | Potency [2] 2640 nM | Potency [3] 7430 nM | Potency [4] 5900 nM | Potency [5] 5900 nM | Potency [18] 8330 nM | Potency [6] 14800 nM | Potency [20] 1870 nM | Potency [7] 4180 nM | Potency [14] 526 nM | Potency [8] 2640 nM | Potency [15] 9350 nM | Potency [16] 7430 nM | Potency [9] 743 nM | Potency [10] 1180 nM | Potency [17] 1320 nM | Potency [12] 7430 nM | Potency [13] 2960 nM
